Laboratory results published in PubChem BioAssay (Tox21).
Inconclusive results are not listed. Calls of active or inactive are those of the source. Unless noted, the call rests on the fitted dose curve; in most records, active means well fitted curve in the direction sought with a large enough effect in the repeat runs; inconclusive means weak or mixed curves; inactive means no such curve, though single readings can be large; an effect the other way counts as inactive or inconclusive.

Assays:
[1] = biological target: Thyrotropin receptor (Homo sapiens) (UniProt P16473); experiment: qHTS assay to identify small molecule agonists of the thyroid stimulating hormone receptor (TSHR) signaling pathway (AID 1224843; calls by dose curve; further: nearly all actives have a fitted effect of over 45% in size)
In short: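 TSHR-expressing HEK293 cells (800 per well) were exposed to compounds for 30 min at room temperature. cAMP was then detected by HTRF competition with cAMP-d2 and anti-cAMP cryptate, read after 1 h at room temperature. Fifteen concentrations, triplicate.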

[2] = qHTS assay to identify small molecule agonists of the hypoxia (HIF-1) signaling pathway - cell viability counter screen (AID 1224844; calls by dose curve; further: nearly all actives have a fitted effect of over 50% in size)
In short: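 HRE-bla ME-180 cells, 2,000/well in 0.5% dialyzed FBS medium, treated 17 h at 37C with compounds. Viability read in the same wells as the bla reporter, by CellTiter-Glo luminescence after 30 min at room temperature.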

[3] = qHTS assay to identify small molecule agonists of H2AX (AID 1224845; active means well fitted activation curve with a large enough effect in the signal ratio in the repeat runs, not every such curve was filed as active; the % refers to the signal ratio)
In short: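 Wild-type CHO-K1 cells plated overnight, then exposed 3 hr at 37C to compounds at 15 concentrations (0.76% DMSO). Lysed, then HTRF anti-pH2AX(S139)-cryptate/anti-H2AX-d2 detection after 24 hr at room temperature; emissions 665 and 620 nm.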

[4] = qHTS assay to identify small molecule agonists of the hypoxia (HIF-1) signaling pathway (AID 1224846; active means well fitted activation curve with a large enough effect in the signal ratio in the repeat runs, not every such curve was filed as active; the % refers to the signal ratio)
In short: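 HRE-bla ME-180 beta-lactamase reporter cells in medium with 0.5% dialyzed FBS, pre-incubated 5 h then exposed to compounds 17 h at 37C, 5% CO2; reporter induction read with CCF4-AM FRET substrate.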

[5] = qHTS assay to identify small molecule agonists of H2AX - cell viability counter screen (AID 1224847; calls by dose curve; further: top concentration of the series differs between compounds; nearly all actives have a fitted effect of over 30% in size)
In short: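 After overnight plating of 1000 CHO-K1 cells per well, a 15-concentration compound series was applied for 3 hr at 37C. Luminescence from CellTiter-Glo, read following 30 min at room temperature, reflected cell viability.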

[6] = qHTS RealTime-Glo MT Cell Viability Assay in HepG2 cells - 24 hour (AID 1224867); further: nearly all actives have a fitted effect of over 50% in size
In short: (§1)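 HepG2 cells were seeded at 600 cells/well together with NanoLuc luciferase and a cell-permeant prosubstrate, preincubated 5 h at 37 C/5% CO2, then pin-dosed with compounds in DMSO. Nonlytic luminescence from viable cells was read at each time point.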

[7] = qHTS RealTime-Glo MT Cell Viability Assay in HEK293 cells - 32 hour (AID 1224868); further: nearly all actives have a fitted effect of over 50% in size; further: potency means the concentration at half of the fitted maximal effect; on activity change, negative = cytotoxic: top concentration of the series differs between compounds
In short: (§2)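 HEK293 cells were seeded at 600 cells/well together with NanoLuc luciferase and cell-permeant prosubstrate, preincubated 5 h at 37 C/5% CO2, then given compound in DMSO by pintool. Luminescence from viable-cell prosubstrate reduction was read repeatedly over 40 h.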

[8] = A CellTox Green Cytotoxicity Assay to monitor cytotoxicity in HEK293 cells - 0 hour (AID 1224869); further: nearly all actives have a fitted effect of over 50% in size
In short: (§3)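 HEK293 cells, 600/well, were preincubated 5 hours and then exposed to compounds at 37 C for up to 40 hours. A cell-impermeant cyanine dye staining dead-cell DNA was read by fluorescence at 0, 8, 16, 24, 32 and 40 h time points.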

[9] = qHTS RealTime-Glo MT Cell Viability Assay in HepG2 cells - 40 hour (AID 1224870); further: nearly all actives have a fitted effect of over 50% in size
In short: (§4)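 HepG2 cells mixed with RealTime-Glo MT reagents (NanoLuc plus cell-permeant prosubstrate) were seeded at 600 cells/well, incubated 5 h at 37 C/5% CO2, then pinned with compounds in DMSO; nonlytic luminescence tracked viability during 40 h treatment.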

[10] = A CellTox Green Cytotoxicity Assay to monitor cytotoxicity in HEK293 cells - 40 hour (AID 1224871); further: nearly all actives have a fitted effect of over 45% in size; further: potency means the concentration at half of the fitted maximal effect
In short: as §3

[11] = qHTS RealTime-Glo MT Cell Viability Assay in HEK293 cells - 16 hour (AID 1224872)
In short: as §2

[12] = qHTS RealTime-Glo MT Cell Viability Assay in HepG2 cells - 8 hour (AID 1224873); further: nearly all actives have a fitted effect of over 55% in size
In short: as §4

[13] = qHTS RealTime-Glo MT Cell Viability Assay in HEK293 cells - 40 hour (AID 1224874); conditions: RealTime-Glo luminescence; max response: hits give low values; further: nearly all actives have a fitted effect of over 50% in size; further: potency means the concentration at half of the fitted maximal effect
In short: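 600 cells/well were plated with the nonlytic NanoLuc/prosubstrate reagent, pre-incubated 5 h, then given 23 nL of compound in DMSO. Incubation at 37 C for 40 h, with luminescence from viable-cell-reduced substrate read repeatedly from 0 h.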

[14] = A CellTox Green Cytotoxicity Assay to monitor cytotoxicity in HEK293 cells - 24 hour (AID 1224875); further: nearly all actives have a fitted effect of over 45% in size
In short: as §3

[15] = A CellTox Green Cytotoxicity Assay to monitor cytotoxicity in HepG2 cells - 16 hour (AID 1224876); further: nearly all actives have a fitted effect of over 45% in size
In short: (§5)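 HepG2 cells, 600/well, preincubated 5 h with CellTox Green dye, then exposed to Tox21 compounds in DMSO at 37 C for up to 40 h. Dead-cell DNA fluorescence read at the indicated time point.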

[16] = qHTS RealTime-Glo MT Cell Viability Assay in HepG2 cells - 32 hour (AID 1224877); further: nearly all actives have a fitted effect of over 55% in size
In short: as §1

[17] = A CellTox Green Cytotoxicity Assay to monitor cytotoxicity in HepG2 cells - 24 hour (AID 1224878); further: nearly all actives have a fitted effect of over 45% in size; further: potency means the concentration at half of the fitted maximal effect
In short: as §5

[18] = A CellTox Green Cytotoxicity Assay to monitor cytotoxicity in HepG2 cells - 40 hour (AID 1224879); further: nearly all actives have a fitted effect of over 40% in size; further: potency means the concentration at half of the fitted maximal effect
In short: as §5

[19] = qHTS assay to identify small molecule antagonists of the estrogen related receptor (ERR) signaling pathway from Tox21 library (AID 1224848); further: nearly all actives have a fitted effect of over 50% in size
In short: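 Cells: ERR line, 2,000/well; 6 h preincubation 37 C/5% CO2. Cpd in DMSO via pin tool; 18 h, 37 C. ONE-Glo, 30 min RT, luminescence.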

[20] = qHTS assay to identify small molecule agonists of the estrogen related receptor (ERR) signaling pathway from Tox21 library (AID 1224849; calls by dose curve; further: nearly all actives have a fitted effect of over 15% in size); conditions: ERR reporter cell line, ONE-Glo luciferase, 18 h; at 92.4 µM (top of the series) unless noted
In short: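 ERR reporter cells (NTP line) pre-incubated 6 hours at 37 C, then exposed to compounds for 18 hours at 37 C. ONE-Glo luciferase luminescence was read after 30 minutes at room temperature.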
On the % scale 0 is the no-effect control and ±100 the full control effect.

Sequence of Thyrotropin receptor (Homo sapiens) (P16473 whole entry, looked up): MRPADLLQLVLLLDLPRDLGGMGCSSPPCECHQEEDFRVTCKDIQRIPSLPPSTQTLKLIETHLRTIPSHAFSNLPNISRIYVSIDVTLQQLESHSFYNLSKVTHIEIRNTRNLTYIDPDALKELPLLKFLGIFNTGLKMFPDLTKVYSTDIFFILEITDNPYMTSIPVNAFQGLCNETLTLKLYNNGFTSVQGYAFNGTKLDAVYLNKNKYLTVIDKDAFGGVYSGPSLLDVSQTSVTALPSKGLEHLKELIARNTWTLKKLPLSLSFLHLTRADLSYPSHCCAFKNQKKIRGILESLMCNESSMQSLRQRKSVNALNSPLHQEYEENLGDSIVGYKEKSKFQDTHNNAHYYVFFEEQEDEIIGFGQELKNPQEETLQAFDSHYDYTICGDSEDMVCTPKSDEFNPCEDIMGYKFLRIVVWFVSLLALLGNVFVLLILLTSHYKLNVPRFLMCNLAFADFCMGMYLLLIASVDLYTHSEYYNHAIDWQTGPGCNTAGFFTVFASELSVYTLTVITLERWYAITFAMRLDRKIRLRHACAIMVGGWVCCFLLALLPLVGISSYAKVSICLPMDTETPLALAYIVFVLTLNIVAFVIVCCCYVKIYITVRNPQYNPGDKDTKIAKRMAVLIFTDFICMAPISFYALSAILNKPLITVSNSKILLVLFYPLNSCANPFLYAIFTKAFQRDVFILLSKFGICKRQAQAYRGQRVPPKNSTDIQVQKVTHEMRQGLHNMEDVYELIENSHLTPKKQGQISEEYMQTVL

CC(=O)Nc1ccc(N)cc1
inactive: Potency [1] | Potency [2] | Potency [3] | outcome [4] | Potency [5] | Potency [6] | Potency [7] | Potency [8] | Potency [9] | Potency [10] | Potency [11] | Potency [12] | max response [13] 4.7% | Potency [14] | Potency [15] | Potency [16] | Potency [17] | Potency [18]

CCCCC(CC)COC(=O)COc1ccc(Cl)cc1C (stereo not given)
inactive: Potency [1] | Potency [2] | Potency [3] | outcome [4] | Potency [5] | Potency [6] | Potency [7] | Potency [8] | Potency [9] | Potency [10] | Potency [11] | Potency [12] | max response [13] 14.7% | Potency [14] | Potency [15] | Potency [16] | Potency [17] | Potency [18]

C=CC(=C)CCCC(C)(C)OC(C)=O
inactive: Potency [1] | Potency [2] | Potency [3] | outcome [4] | Potency [5] | Potency [19] | activity change, positive = activation [20] -5.77% | Potency [7] | Potency [8] | Potency [9] | Potency [11] | Potency [12] | max response [13] -7.82% | Potency [14] | Potency [15] | Potency [16] | Potency [17] | Potency [18]

CC1(C)C(=O)N(Br)C(=O)N1Cl
inactive: Potency [1] | Potency [2] | Potency [3] | outcome [4] | Potency [5] | activity change, positive = activation [20] 1.48% | Potency [6] | Potency [7] | Potency [8] | Potency [9] | Potency [10] | Potency [11] | Potency [12] | max response [13] 8.13% | Potency [14] | Potency [15] | Potency [16] | Potency [17] | Potency [18]

ON(Cc1ccccc1)Cc1ccccc1
inactive: Potency [1] | Potency [2] | Potency [3] | outcome [4] | Potency [5] | Potency [6] | Potency [7] | Potency [8] | Potency [9] | Potency [10] | Potency [11] | Potency [12] | max response [13] 4.01% | Potency [14] | Potency [15] | Potency [16] | Potency [17] | Potency [18]

CC(C)(O)c1ccccc1CC[C@@H](SCC1(CC(=O)O)CC1)c1cccc(/C=C/c2ccc3ccc(Cl)cc3n2)c1
inactive: Potency [1] | Potency [2] | Potency [3] | outcome [4] | Potency [5] | Potency [19] | Potency [6] | Potency [7] | Potency [8] | Potency [9] | Potency [10] | Potency [11] | Potency [12] | max response [13] 0.38% | Potency [14] | Potency [15] | Potency [16] | Potency [17] | Potency [18]

OC/C(Br)=C(\Br)CO
inactive: Potency [1] | Potency [2] | Potency [3] | outcome [4] | Potency [5] | activity change, positive = activation [20] 1.63% | Potency [6] | Potency [7] | Potency [8] | Potency [9] | Potency [10] | Potency [11] | Potency [12] | Potency [15] | Potency [17] | Potency [18]

CN1Cc2cc(C(=O)N3CCC(C4CCNCC4)CC3)ccc2N[C@@H](CC(=O)O)C1=O
inactive: Potency [1] | Potency [2] | Potency [3] | outcome [4] | Potency [5] | Potency [19] | Potency [6] | Potency [7] | Potency [8] | Potency [9] | Potency [11] | Potency [12] | max response [13] 0.441% | Potency [15] | Potency [16] | Potency [17] | Potency [18]

NC(=O)N(O)[C@@H]1C=C[C@H](Oc2cccc(Oc3ccc(F)cc3)c2)C1
inactive: Potency [1] | Potency [2] | Potency [3] | outcome [4] | Potency [5] | Potency [19] | activity change, positive = activation [20] -15% | Potency [6] | Potency [8] | Potency [9] | Potency [16]
active: Potency [7] 17.4 µM | Potency [10] 43.6 µM | Potency [13] 19.5 µM | Potency [17] 38.9 µM | Potency [18] 38.9 µM

C1COCO1
inactive: Potency [1] | Potency [2] | Potency [3] | outcome [4] | Potency [5] | activity change, positive = activation [20] -2.3% | Potency [6] | Potency [7] | Potency [8] | Potency [9] | Potency [10] | Potency [11] | Potency [12] | max response [13] -1.05% | Potency [14] | Potency [15] | Potency [17] | Potency [18]

CCCCCCCCCCCCCCCCBr
inactive: activation [1] -0.411% [at 19 µM] | activity change, negative = cytotoxicity [2] -1.79% [at 15.8 µM] | activation (H2AX phosphorylation) [3] -0.41% [at 31.6 µM] | activation [4] 0.309% [at 15.8 µM] | activity change, negative = cytotoxicity [5] 2.27% [at 31.6 µM] | activity, negative = inhibition [19] 8.88% [at 19 µM] | activity change, positive = activation [20] 4.62% [at 19 µM] | activity change, negative = cytotoxic [7] 4.73% [at 15.8 µM] | cytotoxicity [8] -1.2% [at 15.8 µM] | activity change, negative = cytotoxic [9] 2.22% [at 15.8 µM] | activity change, negative = cytotoxicity [11] 6.53% [at 15.8 µM] | viability change, negative = cytotoxic [12] 2.68% [at 15.8 µM] | max response [13] 4.08% | activity change [14] 2.71% [at 15.8 µM, hits give high values] | cytotoxicity increase [15] -3.1% [at 15.8 µM] | activity change, negative = cytotoxic [16] 2.91% [at 15.8 µM] | cytotoxicity [17] -6.35% [at 15.8 µM] | cytotoxicity increase [18] -7.84% [at 15.8 µM]
